# ChEMBL document CHEMBL4513216, “Probing the Open Global Health Chemical Diversity Library for Multistage-Active Starting Points for Next-Generation Antimalarials” (ACS Infect Dis, 2020)
# In all, about 69,000 compounds went through this assay and about 8,600 (12%) showed an effect of 50% or more. The sample holds strong results, similar compounds and a random draw of the others, so the mix is not that of the screen.
# Test system: Plasmodium berghei
# Test: Screen against P. berghei liver stage (PbLuc), transformed with Luciferase, at 10uM
# Type: functional, HepG2
# Settings: tested at 10 uM
row,SMILES,INHIBITION
1,Cc1ccc(CN2CCCC3(CCCC(=O)N3)C2)s1 (configuration not stated),21.1%
2,Cc1ccc(N2CCN(C(=O)COc3nccc(C)n3)CC2)nn1,50.5%
3,Cc1nc2cc(C(=O)N3CCn4c(nnc4C4CC4)C3)ccc2s1,10.9%
4,O=C(NCc1cccc(-n2cncn2)c1)NCC(C1CC1)C1CC1,50.2%
5,CCC(C)N(Cc1c[nH]c(C)n1)Cc1ccccc1Cl (configuration not stated),41%
6,CN1CCN(S(=O)(=O)c2cccc(F)c2)Cc2cccnc21,65.7%
7,CN(C)C(=O)CCNC(=O)Nc1cccc(Cl)c1-n1cccn1,-10.3%
8,O=C(C1CC=CC1)N1CC[C@@H](O)[C@H]1Cc1cccnc1,43%
9,CCn1ccnc1C1CCN(Cc2cccc(Cl)c2)CC1,60.1%
10,COc1cc(CNCc2ccnc(N3CCOCC3)c2)cc(Cl)c1OC,40.3%
11,Cc1cccc(NC(=O)Cc2cnc3n(C)c(=O)[nH]c(=O)n23)c1,27.5%
12,CCOc1ccccc1C(=O)Nn1c(C)cc(C)cc1=O,44.1%
13,CCC(C)N1Cc2c(C(=O)N3CCOCC3)nn(C)c2C1 (configuration not stated),19.5%
14,CC(=O)N1CCCN(C(C)c2ccc(Br)cc2)CC1 (configuration not stated),-19.2%
15,COc1cc2c(c(OC)c1OC)CCN(CCn1nc(C)cc1C)CC2,36.3%
16,CC1CN(c2ccc(C#N)cn2)CCN1c1ccc2nncn2n1 (configuration not stated),-9.69%
17,CCc1ccc(N2CCC(NS(=O)(=O)N(CC)CC)CC2)cc1,53.4%
18,CC(CCc1ccccc1)N1CCC(C(=O)Nc2ccccn2)CC1 (configuration not stated),-6.46%
19,Cc1cc(C(=O)N[C@H]2CN(CCO)C[C@@H]2C2CC2)sc1C,44%
20,CC(C)(C)CN(CCC#N)C(=O)c1cccc(CC#N)c1,80%
21,CN(C)CCNC(=O)c1cc(-c2cnc(N3CCOCC3)nc2)cn1C,19.4%
22,COc1ccc(C(CO)NC(=O)Nc2cccc(C(C)=O)c2)cc1 (configuration not stated),-6.51%
23,Cc1nc(C)n(CC2CN(Cc3cccc(OC(C)C)c3)CCO2)n1 (configuration not stated),45.7%
24,COCc1ncc(CN(Cc2ccncc2)Cc2ccc(C)s2)cn1,61.9%

row,SMILES,INHIBITION
1,Cc1ccc2c(n1)N(CC(C)C)CCN(S(C)(=O)=O)C2,67.2%
2,O=S(=O)(c1ccccc1)N1CCCC(c2nccs2)C1 (configuration not stated),31.6%
3,Cc1ccc(-c2nc(CN3CCCC(Cn4cncn4)C3)no2)cc1 (configuration not stated),-28.3%
4,Fc1ccc(CN2CCCC3(COCCN(Cc4c[nH]nn4)C3)C2)cc1 (configuration not stated),61.5%
5,OC1CN(c2nc3c(C(F)(F)F)cccc3s2)C1,-40%
6,COc1ccc(NC(=O)C2OC(c3cccs3)=NN2C(C)=O)cc1 (configuration not stated),28.3%
7,c1ccc(Cn2cccn2)c(CNCc2cnc(N3CCCC3)nc2)c1,22.6%
8,CNC(=O)[C@@H]1COC[C@H]2CN(C(=O)c3ccc(OC)cc3)C[C@H]21,-2.03%
9,CC(=O)N1N=C(c2cccs2)OC1C(=O)NCc1ccc(C)o1 (configuration not stated),53%
10,Cc1ccc(CS(=O)(=O)N2Cc3c(CN(C)C)nn(C)c3C2)cc1,8.6%
11,c1ccc(-n2ncc(CNCC3CCCN3c3cccnn3)n2)cc1 (configuration not stated),57.2%
12,CCN1CC2(CC1=O)CN(C(=O)N(C)C)CCN(S(C)(=O)=O)C2 (configuration not stated),31.9%
13,O=C(c1ccc(O)cn1)N1CCOC(Cc2cccc(C(F)(F)F)c2)C1 (configuration not stated),-9.29%
14,O=C(CN1CCCC1)N1CCCC1c1nc(O)cc(-c2ccccn2)n1 (configuration not stated),-1.85%
15,Cn1ccc(C2CCCCCN2C(=O)c2cccnc2)n1 (configuration not stated),-1.16%
16,Cc1cccc(Nc2cccc(C3CCCN(Cc4ncc[nH]4)C3)n2)n1 (configuration not stated),64.1%
17,c1ccc(COC2C[C@@H]3CN(Cc4cncnc4)C[C@@H]3C2)cc1 (some centres not stated),28%
18,Cc1cccc(CN2CCN(C(=O)c3cccnc3O)CC2)c1,11.2%
19,Cc1nc(C)n(C2CCCN(C(=O)c3ccccc3C)C2)n1 (configuration not stated),31.1%
20,COc1ccc(Cn2cc(C(C)O)nn2)cc1 (configuration not stated),19.9%
21,CCOc1ccc(SCCS(=O)(=O)CC)cc1,3.84%
22,Cn1nc(C(=O)NC2(c3ccccc3)CCC2)ccc1=O,-4.35%
23,CN(C)[C@@H]1CCN(c2ncccn2)[C@H]1Cc1ccncc1,26.8%
24,O=C(NCc1ccc2[nH]c(=O)[nH]c2c1)c1ccc(CN2CCCC2)o1,56.2%

row,SMILES,INHIBITION
1,O=C(CCOc1ccccc1F)N1CCCCC1Cn1cccn1 (configuration not stated),-21.5%
2,COc1ccccc1-c1ccnc2nc(N3CCCCC3)[nH]c(=O)c12,23.4%
3,CCc1ccccc1CNC(=O)CNC(=O)C(C)(C)C,-11.5%
4,COCC(=O)N[C@H]1C[C@@H](C(=O)NCCc2cccc(Cl)c2)N(C)C1,31.1%
5,Cn1ccnc1CNC(=O)c1cncc(C2CCNCC2)n1,27.6%
6,Cc1cccnc1NC(=O)N(CCO)Cc1ccsc1,-6.75%
7,Cc1cccc(-c2noc([C@@H]3C[C@@H](O)CN3CC3CCCCC3)n2)c1,-27.5%
8,CC(C)[C@@H]1CN(Cc2cnc(C3CCCCC3)nc2)C[C@H]1C(=O)O,13.5%
9,CC(C)c1nc(-c2ccc(=O)[nH]n2)n(-c2ccc3c(c2)OCO3)n1,25.5%
10,O=C(NCC1CCC2(CC1)OCCO2)c1cccc(-n2cccn2)c1,30.2%
11,CC(C)Cc1cc(-c2cc(-c3ccc[nH]3)nc(N)c2C#N)n[nH]1,48.8%
12,Cc1cnn(C2CCCN(C(=O)c3ccc(NC4CC4)nc3)C2)c1 (configuration not stated),-22.9%
13,CC(O)(CN1CCC(O)CC1)c1cccc(C(F)(F)F)c1 (configuration not stated),-37.7%
14,CCCc1cc(N2CCCC2Cn2cc(C)cn2)n2ncnc2n1 (configuration not stated),-60.9%
15,CCc1nc2c(NCC3COc4c(cccc4OC)C3)ncnc2o1 (configuration not stated),55.4%
16,CC(C)c1nc(C2CCCN2C(=O)c2ccc(C#N)cn2)no1 (configuration not stated),22.9%
17,CC(C)c1nc(C2CCCN2CC(=O)Nc2cccnc2)no1 (configuration not stated),-17.6%
18,Cc1cccc(=O)n1CCCNc1nc(N(C)C)nc2c1CCNC2,10.9%
19,CN(Cc1cccnc1)c1nc(-c2ccccn2)nc2c1CCNCC2,-10.8%
20,CN(C)S(=O)(=O)c1ccc(CN2CCCC2c2ccsc2)o1 (configuration not stated),-0.96%
21,O=C(Nc1ccc(F)cc1)C1CSCN1 (configuration not stated),3.38%
22,CCN(CC)S(=O)(=O)N1CCCC(c2cccc(C(=O)O)c2)C1 (configuration not stated),-31.5%
23,CCOc1ncccc1CNc1nnc(C)c(C)c1C#N,-23.45%
24,Cc1noc(C)c1CCC(=O)NCC1(O)CCCN(c2ccccn2)C1 (configuration not stated),30.4%
